Data from ChEMBL document CHEMBL3433997, “St. Jude Leishmania screening dataset” (2016).

Target: Solute carrier family 2, facilitated glucose transporter member 1 (Homo sapiens) (UniProt P11166)
Assay: ST_JUDE_LEISH: Cytotoxicity at 2uM final concentration against transgenic Leishmania Mexicana promastigotes LmGLUT1 that are glucose transport deficient and complemented with the human glucose transporter GLUT1. Activity is measured by DNA content using SYBR green in vitro
Type: functional

Solute carrier family 2, facilitated glucose transporter member 1 (Homo sapiens), sequence (P11166 whole entry): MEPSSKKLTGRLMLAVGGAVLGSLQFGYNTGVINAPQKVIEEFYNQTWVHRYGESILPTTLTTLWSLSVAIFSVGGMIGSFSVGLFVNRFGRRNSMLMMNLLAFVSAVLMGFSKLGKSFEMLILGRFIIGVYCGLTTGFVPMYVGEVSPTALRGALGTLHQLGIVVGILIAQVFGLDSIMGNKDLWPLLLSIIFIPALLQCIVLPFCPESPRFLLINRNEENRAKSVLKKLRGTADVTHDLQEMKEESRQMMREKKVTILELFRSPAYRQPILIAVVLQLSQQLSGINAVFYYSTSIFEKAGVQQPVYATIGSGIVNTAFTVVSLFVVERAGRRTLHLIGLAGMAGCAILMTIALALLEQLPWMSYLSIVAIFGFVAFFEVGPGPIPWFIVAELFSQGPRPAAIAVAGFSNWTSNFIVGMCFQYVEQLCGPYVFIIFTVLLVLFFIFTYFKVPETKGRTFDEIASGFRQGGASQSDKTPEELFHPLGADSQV

For `Cc1c(C)c2c(c(C)c1O)CC[C@@](C)(C(=O)N1CCC(CCN3CCC(c4c[nH]c5ccccc45)CC3)CC1)O2`, which inhibition is on record?
Its inhibition is 7.87%.

How did the inhibition turn out when `COc1ccc2nccc([C@@H](O)CN3CCC(NCc4ccc5nnsc5c4)CC3)c2c1` was run?
The inhibition was -1.03%.

For `CN(CC(=O)Nc1ccc(F)c(F)c1F)c1ncnc2sc(-c3ccccc3)cc12`, which inhibition is on record?
The inhibition was 3.92%.

Which inhibition does the source give for `N#Cc1ccc(-c2ccc(C(=O)NC3CCN(CCN4CCC(c5cn(CCO)c6ccccc56)CC4)CC3)cc2)cc1` here?
The inhibition was 1.3%.

With `CCOC(=O)[C@H](Cc1cc([N+](=O)[O-])c(Oc2ccc(OC)c(Cc3ccc(OC)c(C(C)C)c3)c2)c([N+](=O)[O-])c1)NC(=O)C(F)(F)F` as the molecule, how does the inhibition read?
The inhibition was 10.8%.

Which inhibition does the source give for `CCCC(C)NC(=O)[C@H](CC1CCCCC1)NC(=O)c1ccc(O)c(-c2cccc(C(F)(F)F)c2)c1` (stereo not given in full) here?
The inhibition was -1.37%.

`CC(C)NC(=O)c1cccc(-c2cccc(OCCN3CCSCC3c3ccccc3)c2)c1` (stereo not given) was tested. Which inhibition did it give?
The inhibition was 10.4%.

With `CCN(CC)CCOc1ccc(C(O)(C#CC(O)(c2ccc(Br)cc2)c2ccc(OCCN(CC)CC)cc2)c2ccc(Br)cc2)cc1` (stereo not given) as the molecule, how does the inhibition read?
The inhibition was 4.97%.

For `CC(C)N1CCC(N(Cc2ccc(-c3ccc(Cl)cc3)cc2)C(=O)Cn2c(CCc3cccc(F)c3F)cc(=O)c3ccccc32)CC1`, which inhibition is on record?
Its inhibition is 2.59%.

Which inhibition does the source give for `COc1ccc(CN(C)CCCOc2ccc(NC(=O)c3cccc4c(=O)c5cccc(C)c5[nH]c34)cc2)cc1OC` here?
Its inhibition is 4.56%.

`N=C(/N=C(/NCCCCCCN/C(=N\C(=N)Nc1ccc(Cl)cc1)N1CCOCC1)N1CCOCC1)Nc1ccc(Cl)cc1` was tested. Which inhibition did it give?
The inhibition was 10.5%.

For `Cc1sc(NC(=O)Cc2cccc(C(F)(F)F)c2)nc1-c1cccc(Cl)c1`, which inhibition is on record?
The inhibition was 9.6%.

How did the inhibition turn out when `CC1CCN(CC[C@H]2CCCN2S(=O)(=O)c2cccc(NC(=O)c3cc4ccccc4s3)c2)CC1` was run?
The inhibition was 4.95%.

Which inhibition does the source give for `CC(C)NCc1cc(Nc2ccnc3cc(Cl)ccc23)ccc1O` here?
The inhibition was 0.05%.

How did the inhibition turn out when `CCOC(=O)[C@H](Cc1cccc2ccccc12)NC(=O)[C@H](CCC(=O)OC(C)(C)C)NC(=O)c1ccc(N(C)Cc2cnc3nc(N)nc(N)c3n2)cc1` was run?
Its inhibition is 3.47%.

With `CN(C)c1ccc(-c2nc3cc(N)ccc3[nH]2)cc1` as the molecule, how does the inhibition read?
The inhibition was -2.7%.

With `COc1ccc2cc(-c3nc(-c4c(Cl)cccc4Cl)[nH]c3-c3ccnc(NCCCN4CCCCC4C)c3)ccc2c1` (stereo not given) as the molecule, how does the inhibition read?
The inhibition was 0.59%.

Which inhibition does the source give for `CC(C)CC(C)NC(=O)C1Cc2c([nH]c3ccc(F)cc23)C2(CCN(Cc3ccccc3)CC2)N1` (stereo not given) here?
The inhibition was 7.56%.

`COc1cc(-c2nc3ccc(N4CCN(C)CC4)cc3[nH]2)cc(OC)c1OC` was tested. Which inhibition did it give?
Its inhibition is 2.08%.

`CC1CCCN1Cc1ccc(-c2ccc3c(=O)cc(CCc4cccc(F)c4F)n(CC(=O)N(C)Cc4ccc(-c5ccc(C(F)(F)F)cc5)cc4)c3n2)cc1` (stereo not given) was tested. Which inhibition did it give?
Its inhibition is -0.63%.

For `Cc1ccc2c(Cc3cnc(N)nc3N)cc(C)c(N)c2n1`, which inhibition is on record?
The inhibition was 2.06%.

With `COc1ccccc1C1CCN(C2CCC(NC(=O)/C=C/c3ccc(F)c(F)c3)CC2)CC1` (stereo not given) as the molecule, how does the inhibition read?
Its inhibition is -3.94%.

With `O=C(C=Cc1ccc(Cl)c(Cl)c1)NCCCCCN1CCC(CCNC(=O)c2cccc3ccccc23)CC1` as the molecule, how does the inhibition read?
Its inhibition is 4.11%.

Which inhibition does the source give for `O=C(Nc1ccc(OC2CCN(Cc3ccccc3)CC2)c(Cl)c1)c1ccc(F)cc1` here?
Its inhibition is 2.05%.

How did the inhibition turn out when `O=C(Nc1cccc(-c2ccc(-c3nc4cc(F)ccc4[nH]3)s2)c1)c1ccncc1` was run?
The inhibition was 6.59%.

How did the inhibition turn out when `O=C(NCCCCN1CCN(c2cccc3c2CCCC3)CC1)c1ccc(NC(=O)c2ccc(Cl)cc2)cc1` was run?
The inhibition was 3.35%.

With `CC(=O)c1sc(Cc2nc3ccccc3s2)nc1C` as the molecule, how does the inhibition read?
The inhibition was 0.49%.

Which inhibition does the source give for `CN(C)CCOc1cc(NC(=O)Nc2ccc(-c3ccccc3)cc2)ccc1I` here?
The inhibition was 12.5%.

How did the inhibition turn out when `Cc1c(Cl)cccc1S(=O)(=O)Nc1ccc(CCN2CCC(N)CC2)cc1` was run?
Its inhibition is -2.63%.

Which inhibition does the source give for `COc1ccc(C2CCN(C#N)C2)cc1OC1CCCC1` (stereo not given) here?
The inhibition was 17%.

For `O=C(Nc1cccc(-c2cccc(-c3nc4cc(C(F)(F)F)ccc4[nH]3)c2)c1)c1cccnc1Cl`, which inhibition is on record?
The inhibition was 0.15%.

With `Cn1ncc2ccc(Nc3nccc(-c4ccc5c(c4)c(N)nn5C)n3)cc21` as the molecule, how does the inhibition read?
The inhibition was 93.3%.

For `Cc1cc(C=C(P(=O)(OC(C)C)OC(C)C)P(=O)(OC(C)C)OC(C)C)c2ccccc2c1O`, which inhibition is on record?
Its inhibition is 6.71%.

`Cc1cccc(CC(=N)NCCCCCCNC(=N)Cc2cccc(C)c2)c1` was tested. Which inhibition did it give?
Its inhibition is 0.27%.

With `O=C(NCCN1CCCCC1)c1ccc(CNC(=O)c2ccc(O)c(-c3ccc(Cl)c(Cl)c3)c2)cc1` as the molecule, how does the inhibition read?
The inhibition was 0.15%.

With `Fc1cccc(COc2ccc(Nc3ncnc4ccc(C#C[C@H]5CCCN5)cc34)cc2Cl)c1` as the molecule, how does the inhibition read?
Its inhibition is 1.39%.

`Fc1ccc2[nH]c(-c3cccc(-c4cccc(CN5CCN(c6ccncc6)CC5)c4)c3)nc2c1` was tested. Which inhibition did it give?
The inhibition was 0.24%.

`CC(C)NCc1cccc(-c2ccc(-c3nc4cc(C(F)(F)F)ccc4[nH]3)cc2)c1` was tested. Which inhibition did it give?
The inhibition was 7.38%.

`COc1ccc2nccc(CCN3CC(O)C(CNCc4ccc5c(n4)NC(=O)CS5)C3)c2n1` (stereo not given) was tested. Which inhibition did it give?
Its inhibition is 3.43%.

Which inhibition does the source give for `Cc1cc(C2NC(=O)c3ccccc3N2)c(C)n1-c1ccc2c(c1)OCO2` (stereo not given) here?
Its inhibition is 4.98%.

Target: Hexose transporter 1 (Plasmodium falciparum) (UniProt O97467)
Assay: ST_JUDE_LEISH: Cytotoxicity at 2uM final concentration against transgenic Leishmania Mexicana promastigotes LmPfHT that are glucose transport deficient and complemented with the Plasmodium falciparum hexose transporter. Activity is measured by DNA content using SYBR green in vitro
Type: functional

For `Cc1c(C)c2c(c(C)c1O)CC[C@@](C)(C(=O)N1CCC(CCN3CCC(c4c[nH]c5ccccc45)CC3)CC1)O2`, which inhibition is on record?
The inhibition was 7%.

Which inhibition does the source give for `COc1ccc2nccc([C@@H](O)CN3CCC(NCc4ccc5nnsc5c4)CC3)c2c1` here?
The inhibition was 0.44%.

How did the inhibition turn out when `CN(CC(=O)Nc1ccc(F)c(F)c1F)c1ncnc2sc(-c3ccccc3)cc12` was run?
The inhibition was 4.09%.

With `N#Cc1ccc(-c2ccc(C(=O)NC3CCN(CCN4CCC(c5cn(CCO)c6ccccc56)CC4)CC3)cc2)cc1` as the molecule, how does the inhibition read?
Its inhibition is 1.27%.

`CCOC(=O)[C@H](Cc1cc([N+](=O)[O-])c(Oc2ccc(OC)c(Cc3ccc(OC)c(C(C)C)c3)c2)c([N+](=O)[O-])c1)NC(=O)C(F)(F)F` was tested. Which inhibition did it give?
The inhibition was 9.19%.

`CCCC(C)NC(=O)[C@H](CC1CCCCC1)NC(=O)c1ccc(O)c(-c2cccc(C(F)(F)F)c2)c1` (stereo not given in full) was tested. Which inhibition did it give?
The inhibition was 3.47%.

How did the inhibition turn out when `CC(C)NC(=O)c1cccc(-c2cccc(OCCN3CCSCC3c3ccccc3)c2)c1` (stereo not given) was run?
The inhibition was 9.35%.

For `CCN(CC)CCOc1ccc(C(O)(C#CC(O)(c2ccc(Br)cc2)c2ccc(OCCN(CC)CC)cc2)c2ccc(Br)cc2)cc1` (stereo not given), which inhibition is on record?
Its inhibition is 5%.

Which inhibition does the source give for `CC(C)N1CCC(N(Cc2ccc(-c3ccc(Cl)cc3)cc2)C(=O)Cn2c(CCc3cccc(F)c3F)cc(=O)c3ccccc32)CC1` here?
The inhibition was 2.15%.

For `COc1ccc(CN(C)CCCOc2ccc(NC(=O)c3cccc4c(=O)c5cccc(C)c5[nH]c34)cc2)cc1OC`, which inhibition is on record?
Its inhibition is 4.25%.

Which inhibition does the source give for `N=C(/N=C(/NCCCCCCN/C(=N\C(=N)Nc1ccc(Cl)cc1)N1CCOCC1)N1CCOCC1)Nc1ccc(Cl)cc1` here?
The inhibition was 9.54%.

How did the inhibition turn out when `Cc1sc(NC(=O)Cc2cccc(C(F)(F)F)c2)nc1-c1cccc(Cl)c1` was run?
The inhibition was 8.91%.

With `CC1CCN(CC[C@H]2CCCN2S(=O)(=O)c2cccc(NC(=O)c3cc4ccccc4s3)c2)CC1` as the molecule, how does the inhibition read?
Its inhibition is 6.97%.

For `CC(C)NCc1cc(Nc2ccnc3cc(Cl)ccc23)ccc1O`, which inhibition is on record?
Its inhibition is 1.48%.

`CCOC(=O)[C@H](Cc1cccc2ccccc12)NC(=O)[C@H](CCC(=O)OC(C)(C)C)NC(=O)c1ccc(N(C)Cc2cnc3nc(N)nc(N)c3n2)cc1` was tested. Which inhibition did it give?
The inhibition was 4.12%.

`CN(C)c1ccc(-c2nc3cc(N)ccc3[nH]2)cc1` was tested. Which inhibition did it give?
Its inhibition is 3.58%.

How did the inhibition turn out when `COc1ccc2cc(-c3nc(-c4c(Cl)cccc4Cl)[nH]c3-c3ccnc(NCCCN4CCCCC4C)c3)ccc2c1` (stereo not given) was run?
Its inhibition is -0.07%.

Which inhibition does the source give for `CC(C)CC(C)NC(=O)C1Cc2c([nH]c3ccc(F)cc23)C2(CCN(Cc3ccccc3)CC2)N1` (stereo not given) here?
Its inhibition is 12.3%.

`COc1cc(-c2nc3ccc(N4CCN(C)CC4)cc3[nH]2)cc(OC)c1OC` was tested. Which inhibition did it give?
The inhibition was 2.62%.

For `CC1CCCN1Cc1ccc(-c2ccc3c(=O)cc(CCc4cccc(F)c4F)n(CC(=O)N(C)Cc4ccc(-c5ccc(C(F)(F)F)cc5)cc4)c3n2)cc1` (stereo not given), which inhibition is on record?
The inhibition was -4.81%.

`Cc1ccc2c(Cc3cnc(N)nc3N)cc(C)c(N)c2n1` was tested. Which inhibition did it give?
The inhibition was 3.47%.

How did the inhibition turn out when `COc1ccccc1C1CCN(C2CCC(NC(=O)/C=C/c3ccc(F)c(F)c3)CC2)CC1` (stereo not given) was run?
Its inhibition is -1.53%.

`O=C(C=Cc1ccc(Cl)c(Cl)c1)NCCCCCN1CCC(CCNC(=O)c2cccc3ccccc23)CC1` was tested. Which inhibition did it give?
Its inhibition is 2.98%.

Which inhibition does the source give for `O=C(Nc1ccc(OC2CCN(Cc3ccccc3)CC2)c(Cl)c1)c1ccc(F)cc1` here?
Its inhibition is 2%.

With `O=C(Nc1cccc(-c2ccc(-c3nc4cc(F)ccc4[nH]3)s2)c1)c1ccncc1` as the molecule, how does the inhibition read?
The inhibition was 5.83%.

For `O=C(NCCCCN1CCN(c2cccc3c2CCCC3)CC1)c1ccc(NC(=O)c2ccc(Cl)cc2)cc1`, which inhibition is on record?
The inhibition was 1.45%.

With `CC(=O)c1sc(Cc2nc3ccccc3s2)nc1C` as the molecule, how does the inhibition read?
The inhibition was 1.15%.

`CN(C)CCOc1cc(NC(=O)Nc2ccc(-c3ccccc3)cc2)ccc1I` was tested. Which inhibition did it give?
Its inhibition is 12.7%.

With `Cc1c(Cl)cccc1S(=O)(=O)Nc1ccc(CCN2CCC(N)CC2)cc1` as the molecule, how does the inhibition read?
The inhibition was -0.88%.

For `COc1ccc(C2CCN(C#N)C2)cc1OC1CCCC1` (stereo not given), which inhibition is on record?
The inhibition was 17.2%.

How did the inhibition turn out when `O=C(Nc1cccc(-c2cccc(-c3nc4cc(C(F)(F)F)ccc4[nH]3)c2)c1)c1cccnc1Cl` was run?
The inhibition was 0.52%.

With `Cn1ncc2ccc(Nc3nccc(-c4ccc5c(c4)c(N)nn5C)n3)cc21` as the molecule, how does the inhibition read?
Its inhibition is 97.5%.

`Cc1cc(C=C(P(=O)(OC(C)C)OC(C)C)P(=O)(OC(C)C)OC(C)C)c2ccccc2c1O` was tested. Which inhibition did it give?
Its inhibition is 7.2%.

Which inhibition does the source give for `Cc1cccc(CC(=N)NCCCCCCNC(=N)Cc2cccc(C)c2)c1` here?
The inhibition was 0.31%.

Which inhibition does the source give for `O=C(NCCN1CCCCC1)c1ccc(CNC(=O)c2ccc(O)c(-c3ccc(Cl)c(Cl)c3)c2)cc1` here?
Its inhibition is 0.04%.

Which inhibition does the source give for `Fc1cccc(COc2ccc(Nc3ncnc4ccc(C#C[C@H]5CCCN5)cc34)cc2Cl)c1` here?
Its inhibition is 1.5%.

`Fc1ccc2[nH]c(-c3cccc(-c4cccc(CN5CCN(c6ccncc6)CC5)c4)c3)nc2c1` was tested. Which inhibition did it give?
The inhibition was 1.73%.

How did the inhibition turn out when `CC(C)NCc1cccc(-c2ccc(-c3nc4cc(C(F)(F)F)ccc4[nH]3)cc2)c1` was run?
The inhibition was 6.19%.

How did the inhibition turn out when `COc1ccc2nccc(CCN3CC(O)C(CNCc4ccc5c(n4)NC(=O)CS5)C3)c2n1` (stereo not given) was run?
Its inhibition is 3.49%.

Which inhibition does the source give for `Cc1cc(C2NC(=O)c3ccccc3N2)c(C)n1-c1ccc2c(c1)OCO2` (stereo not given) here?
Its inhibition is 3.59%.
